± gives the standard deviation.
Experiments:
Settings in all cases: modulator concentration 10 µM
[1] = test system: RAW-Dual (murine macrophage reporter line); assay: NF-kB reporter (SEAP) activity fold change vs agonist alone; higher = enhanced NF-kB activity
Method in brief: (§1)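 RAW-Dual murine macrophage reporter cells were plated at 50 000 per well in 384-well plates, pin-transferred compound to 10 μM final, and pre-incubated for 1 hour at 37 °C before a PRR agonist was added and the cells incubated overnight. NF-κB activity was read from supernatant SEAP with QUANTI-Blue at 620 nm absorbance, and IRF activity from Lucia luciferase with QUANTI-Luc by luminescence. Each signal was expressed as fold change by dividing by the mean agonist-only control on the same plate. Two replicate plates were averaged, with errors obtained by propagation.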

[2] = test system: RAW-Dual (murine macrophage reporter line); assay: IRF reporter (Lucia luciferase) activity fold change vs agonist alone; higher = enhanced IRF activity
Method in brief: as §1

[3] = test system: RAW-Dual (murine macrophage reporter line); assay: viability score (confluency relative to resting cells, overnight) (fraction); higher = more viable, active = viable (0.7 or more)
Method in brief: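 Confluency was the readout: RAW-Dual macrophages were imaged with IncuCyte after an overnight exposure to compound at 10 μM final. IncuCyte software produced two masks over all imaged wells. The viability score expresses confluency against resting cells, and both masks had to exceed 70% of resting cells for a compound to meet the cutoff.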

[4] = agonist: CpG ODN 1826 0.5 ug/mL

Structure (SMILES) | NF-kB reporter [1, 4] | NF-kB reporter ([1]; agonist: LPS 0.1 ug/mL) | NF-kB reporter ([1]; agonist: MPLA […]) | IRF reporter ([2]; agonist: 3'3'-cGAMP 10 ug/mL) | IRF reporter ([2]; agonist: LPS 0.1 ug/mL) | IRF reporter ([2]; agonist: MPLA […]) | viability score [3]
CCOC(=O)C1=C(C)NC(C)=C(C(=O)OC)C1c1cccc(Cl)c1Cl (configuration not stated) | 0.824 ± 0.081 | 0.603 ± 0.053 | 0.764 ± 0.068 | 1.13 ± 0.06 | 1.35 ± 0.095 | 1.03 ± 0.17 | 0.859 (active)
CC1=C(C(=O)OCCN(Cc2ccccc2)c2ccccc2)C(c2cccc([N+](=O)[O-])c2)C(P2(=O)OCC(C)(C)CO2)=C(C)N1 (configuration not stated) | 0.86 ± 0.2 | 0.475 ± 0.024 | 0.543 ± 0.034 | 0.555 ± 0.028 | 0.917 ± 0.15 | 0.736 ± 0.074 | 1 (active)
Cc1cc(O)nc(NN)n1 | 1.06 ± 0.087 | 1.01 ± 0.062 | 1.02 ± 0.033 | 0.983 ± 0.054 | 0.971 ± 0.13 | 0.861 ± 0.13 | 0.999 (active)
O=C(O)c1ccc(NCn2nnc3ccccc32)cc1 | 1.05 ± 0.1 | 0.928 ± 0.12 | 1.03 ± 0.097 | 1 ± 0.032 | 1.37 ± 0.27 | 1.51 ± 0.23 | 1 (active)
Oc1nc[nH]n1 | 1.05 ± 0.087 | 0.927 ± 0.067 | 1.02 ± 0.022 | 1 ± 0.06 | 0.923 ± 0.04 | 0.838 ± 0.074 | 1 (active)
CC(=O)C(C(=O)Nc1ccc(F)cc1)C(c1ccc(Cl)cc1Cl)C(C#N)C#N (configuration not stated) | 0.894 ± 0.054 | 0.93 ± 0.057 | 0.915 ± 0.093 | 0.903 ± 0.04 | 1.1 ± 0.075 | 1.02 ± 0.26 | 1.01 (active)
CN(C)C/C=C/C(=O)Nc1cc2c(Nc3ccc(F)c(Cl)c3)ncnc2cc1O[C@H]1CCOC1.O=C(O)/C=C\C(=O)O.O=C(O)/C=C\C(=O)O | 0.365 ± 0.017 | 0.661 ± 0.089 | 0.613 ± 0.034 | 0.418 ± 0.026 | 0.795 ± 0.17 | 0.855 ± 0.3 | 0.999 (active)
Oc1ccc(N=Cc2ccccc2)cc1 | 1.38 ± 0.18 | 1.2 ± 0.079 | 2.67 ± 0.18 | 0.605 ± 0.037 | 0.924 ± 0.082 | 1.58 ± 0.35 | 0.988 (active)
CCCC(=O)Nc1ccc(OCC(O)CNC(C)C)c(C(C)=O)c1.Cl (configuration not stated) | 1.14 ± 0.1 | 1.03 ± 0.05 | 0.983 ± 0.022 | 0.94 ± 0.054 | 1.01 ± 0.12 | 0.864 ± 0.11 | 0.999 (active)
O=C1C(O)=C(c2ccc([N+](=O)[O-])cc2)C(=O)c2ccccc21 | 0.967 ± 0.065 | 1.02 ± 0.1 | 0.905 ± 0.079 | 0.969 ± 0.038 | 1.53 ± 0.13 | 1.28 ± 0.23 | 1 (active)
O=C(Nc1ccccc1)NC1CCS(=O)(=O)C1 (configuration not stated) | 1.02 ± 0.096 | 1.09 ± 0.1 | 0.998 ± 0.042 | 0.97 ± 0.054 | 0.889 ± 0.16 | 0.88 ± 0.18 | 0.995 (active)
CCOc1nccn2c(CNC(=O)c3cccnc3)nnc12 | 0.929 ± 0.098 | 1.05 ± 0.084 | 1.11 ± 0.15 | 1.03 ± 0.064 | 1.02 ± 0.19 | 1 ± 0.4 | 0.988 (active)
O=C(c1ccccc1)c1cc([N+](=O)[O-])ccc1N1CCOCC1 | 2.4 ± 0.19 | 1.15 ± 0.069 | 1.88 ± 0.13 | 0.297 ± 0.03 | 1.65 ± 0.12 | 1.48 ± 0.32 | 0.739 (active)
CN(C)CCC=C1c2ccccc2CCc2ccccc21.Cl | 0.903 ± 0.19 | 1.26 ± 0.48 | 1.21 ± 0.17 | 0.423 ± 0.017 | 1.31 ± 0.44 | 1.12 ± 0.084 | 0.412 (inactive)
C[C@H](Oc1ccc(S(C)(=O)=O)cc1C(=O)N1CCN(c2ncc(C(F)(F)F)cc2F)CC1)C(F)(F)F | 0.902 ± 0.073 | 0.807 ± 0.11 | 0.936 ± 0.056 | 0.821 ± 0.074 | 1.03 ± 0.038 | 0.706 ± 0.15 | 1 (active)
CC1c2cccc(O)c2C(=O)C2=C(O)C3(O)C(=O)C(C(N)=O)=C(O)C(N(C)C)C3C(O)C21.Cl (configuration not stated) | 1.34 ± 0.32 | 1.15 ± 0.058 | 1.04 ± 0.074 | 0.795 ± 0.041 | 1.14 ± 0.15 | 1.02 ± 0.12 | 0.992 (active)
Br.Cc1ccc(-c2csc(N3N=C(c4ccc(F)cc4)CC3c3ccc(C(C)C)cc3)n2)cc1C (configuration not stated) | 0.948 ± 0.083 | 1.01 ± 0.072 | 0.903 ± 0.088 | 0.824 ± 0.027 | 1.35 ± 0.14 | 1.13 ± 0.099 | 1 (active)
CN1CCN(C(=O)c2cc(-c3ccccc3)nc3ccccc23)CC1 | 1.03 ± 0.11 | 0.906 ± 0.059 | 0.957 ± 0.043 | 0.941 ± 0.15 | 0.923 ± 0.051 | 0.884 ± 0.081 | 0.996 (active)
CC(C)(C)C(=O)NCc1cccnc1-c1cccnc1 | 0.968 ± 0.052 | 1.02 ± 0.1 | 0.892 ± 0.047 | 0.972 ± 0.052 | 0.982 ± 0.061 | 0.97 ± 0.13 | 1.01 (active)
COc1cc(C=C(C#N)c2nc3ccccc3[nH]2)cc(Cl)c1O | 1.23 ± 0.07 | 1.05 ± 0.09 | 0.992 ± 0.029 | 1.09 ± 0.039 | 1.06 ± 0.061 | 1.07 ± 0.14 | 0.998 (active)
CC(C)(C)NC[C@H](O)COc1nsnc1N1CCOCC1.O=C(O)/C=C\C(=O)O | 1.19 ± 0.2 | 1.13 ± 0.43 | 0.917 ± 0.056 | 0.906 ± 0.031 | 1.3 ± 0.34 | 1.21 ± 0.14 | 0.992 (active)
COc1ccccc1-c1cc(-c2ccccc2)nc(SCC(=O)c2cc3ccccc3oc2=O)c1C#N | 0.981 ± 0.058 | 1.02 ± 0.066 | 0.966 ± 0.061 | 0.879 ± 0.034 | 1.45 ± 0.16 | 1.07 ± 0.1 | 1 (active)
COC(CNS(=O)(=O)c1ccccc1Cl)c1cccc(F)c1 (configuration not stated) | 1.21 ± 0.074 | 1.04 ± 0.078 | 1.08 ± 0.038 | 0.849 ± 0.045 | 1.03 ± 0.055 | 0.736 ± 0.12 | 0.995 (active)
O=C(NN=Cc1c(O)ccc2ccccc12)c1ccccc1 | 1.48 ± 0.12 | 1.19 ± 0.08 | 1.12 ± 0.054 | 0.752 ± 0.11 | 1.23 ± 0.077 | 1.14 ± 0.12 | 0.979 (active)
CC(=O)N1CCC(C(=O)NCc2cccnc2-c2cnn(C)c2)CC1 | 1.02 ± 0.11 | 1.06 ± 0.11 | 0.903 ± 0.099 | 1.04 ± 0.095 | 1.18 ± 0.074 | 1.15 ± 0.25 | 0.995 (active)
N#Cc1ccc(C(=O)Nc2nc(-c3cccs3)c(C(=O)C(F)(F)F)s2)cc1 | 0.789 ± 0.091 | 1.06 ± 0.13 | 1.09 ± 0.17 | 0.958 ± 0.03 | 1.36 ± 0.21 | 1.54 ± 0.27 | 1.03 (active)
